# Measurements: PubChem BioAssay AID651821 (The Scripps Research Institute Molecular Screening Center, 2012)
# In all, about 370,000 compounds went through this assay and about 4,700 (1.3%) were called active. The entries come from a sample that favours actives as a whole. Values without a mark were called inactive.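 The calls were made as follows: active = inhibition above the plate cutoff, the mean of all test compounds on that plate plus 3 SD (cut at about 35% in these data); inactive = the rest.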
# Experiment: small molecules binding CAG repeat RNA – biochemical, fluorescence, primary screen (AID 651821);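 also: 0% = DMSO alone and 100% = 100 µM mitoxantrone as full dye displacement; higher means more dye released from RNA so lower well fluorescence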
# Conditions: r(CAG) RNA repeat, TO-PRO-1 dye displacement fluorescence; at 3 µM; hits give high values
row,Structure (SMILES),inhibition
1,COc1ccc(S(=O)(=O)NC(C)c2ccccc2)cc1C(=O)N1CCCCC1 (stereo not drawn),-7.44%
2,CCOC(=O)c1c(NC(=O)C2CC=CCC2C(=O)O)sc(C)c1CC (stereo not drawn),34.6% (active)
3,Cc1ccc(CN2CCCCC(NC(=O)C3CCCCC3)C2=O)cc1 (stereo not drawn),-0.58%
4,O=C(CSc1nnc(COc2ccccc2)n1Cc1ccco1)c1ccc2ccccc2c1,10.1%
5,Cc1ccc(SC(CC(=O)c2ccc(C(C)(C)C)cc2)C(=O)O)cc1 (stereo not drawn),42.9% (active)
6,Cc1ccc(S(=O)(=O)N2[C@@H](c3cccc4ccccc34)C(C(=O)O)=C[C@H]2C(C)(C)C)cc1,50.6% (active)
7,Cc1ccsc1-c1cc(C(=O)O)c2c(ccc3ccccc32)n1,9.82%
8,CCCCCCCCN1C(=O)[C@@H](CC(=O)NCc2ccc(C)o2)C[C@@]2(C(=O)OC)C1=C[C@H](C(C)(C)C)O[C@@H]2C,1.42%
9,CC1(OC(=O)C2CCCC2)C(=O)C=C2C=C(c3ccc(C#N)cc3)OC=C2C1=O (stereo not drawn),50.7% (active)
10,CCSc1nnc(SCC(=O)NNC(=O)c2ccccc2F)s1,1.18%
11,CC(=O)Nc1ccc(OC[C@@H](O)CN2CCC(C(O)(c3ccccc3)c3ccccc3)CC2)cc1,-1%
12,Cc1ccc(S(=O)(=O)N2CCCC2CO)cc1 (stereo not drawn),-2.42%
13,O=C(NCc1cccs1)C1CCN(S(=O)(=O)c2ccccc2[N+](=O)[O-])CC1,7.31%
14,CCCCOCCCNC(=O)C[C@H]1C[C@@]2(C(=O)OC)C(=C[C@H](C(C)(C)C)O[C@@H]2C)N(CCc2ccc(OC)c(OC)c2)C1=O,2.98%
15,Cc1ccc(-c2nc3c(C)cc(Br)cn3c2Cc2ccccc2)cc1,10.3%
16,CCOC(=O)C1Nc2ccc(C(F)(F)F)cc2C2C=CCC12 (stereo not drawn),60.5% (active)
17,COC(=O)c1cccc(Cn2ccc3ccc(-c4ccc5ccn(C(=O)C6CCCCC6)c5c4)cc32)c1,12.2%
18,O=C(CCCOc1ccccc1)Nc1cccc(C(=O)O)c1,6.14%
19,CN(C)C(=O)N1CCN(C(=O)[C@@H](Cc2ccccc2)NC(=O)[C@H]2O[C@@H](n3ccc(N)nc3=O)[C@H](O)[C@@H]2O)CC1,2.21%
20,O=C(Nc1nnc(-c2ccccc2)o1)c1cc(-c2cccs2)nc2ccccc12,56.2% (active)
21,CCC(c1ccc(NC(=O)OC(C)(C)C)cc1)c1cc(OC)cc(OC)c1 (stereo not drawn),3.19%

row,Structure (SMILES),inhibition
1,Cc1sc2nc(SCC(=O)c3ccc(O)c(O)c3)n(Cc3ccco3)c(=O)c2c1C,60.5% (active)
2,Cc1cc(N2CCN(C(=O)OC(C)(C)C)C[C@H]2C)ccc1N1CCN(Cc2ccccc2)[C@H](C)C1,0.53%
3,COc1ccc(S(=O)(=O)NCC(c2ccc(C)cc2)N2CCN(C)CC2)cc1OC (stereo not drawn),-10.5%
4,COC(=O)C1=C(C)N(Cc2ccc(C(F)(F)F)cc2)C(=NCc2ccc(C(F)(F)F)cc2)NC1c1cccc(Cl)c1 (stereo not drawn),2.08%
5,N#Cc1c(-c2ccc(F)cc2)cc(C2CC2)nc1SCC(=O)c1cccs1,1.58%
6,Cc1cc2c(nc1C)CCCN2C,-0.74%
7,N#CCC[C@H]1CC[C@]2(CCCN(Cc3ccc(Cl)cc3)C2)O1,1.52%
8,Cc1ccc2nc(CN(C)C(=O)[C@@H](Cc3ccccc3)NC(=O)[C@H]3O[C@@H](n4ccc(=O)[nH]c4=O)[C@H](O)[C@@H]3O)[nH]c2c1,0.21%
9,COc1ccc(OC)c(NC(=O)CSc2nc(N)c(-c3ccccc3)c(=O)[nH]2)c1,4.81%
10,COC(=O)[C@H](C(C)C)N(CCc1cn(Cc2ccccc2)nn1)S(=O)(=O)c1ccc(F)cc1Br,3.36%
11,Clc1cccc2c1C1CC2CCN1Cc1ccccc1 (stereo not drawn),1.58%
12,CC(=O)c1ccc(Nc2nc(C(N)c3ccccc3)cs2)cc1 (stereo not drawn),6.98%
13,COc1ccc2[nH]c3c(C)c4cc[n+](C)cc4c(C)c3c2c1,39.2% (active)
14,Cc1ccccc1S(=O)(=O)NC(=O)C1(C)CCN1C(=O)C1(c2ccc(Cl)cc2)CC1 (stereo not drawn),33.6%
15,COc1ccc(/C=C(/NC(=O)c2ccccc2)C(=O)Nc2cccc(C(=O)O)c2)cc1,6.11%
16,COc1ccc(-c2ccc3c(n2)CCCN3S(=O)(=O)c2ccc(C)cc2)cc1,4.71%
17,COc1ccc(CCNS(=O)(=O)c2ccc(Cl)s2)cc1OC,-4.15%
18,Cc1cc(NS(=O)(=O)c2ccc(NC(=S)NC(=O)c3ccc(F)cc3Cl)cc2)no1,33.1%
19,COc1ccc(NC(=O)CSc2nc(NS(=O)(=O)c3ccc(C)cc3)cc(=O)[nH]2)cc1,13.4%
20,Cc1ccc(S(=O)(=O)NC(=O)COc2ccccc2C)cc1,1.07%
21,CN(CCc1ccccc1)C(=O)c1cccc(NC(=O)Cc2ccc([N+](=O)[O-])cc2)c1,1.94%

row,Structure (SMILES),inhibition
1,Cc1ccc(S(=O)(=O)CCC(=O)OCC(=O)N(C)C2CCS(=O)(=O)C2)cc1 (stereo not drawn),2.79%
2,C=C(Cl)COC(=O)C1C2C=CC(C2)C1C(=O)O (stereo not drawn),-2.82%
3,O=C(Nc1nonc1-c1ccc(Cl)cc1)c1ccco1,-0.35%
4,O=C(CSc1nnc(COc2ccccc2)n1-c1ccc(Cl)cc1)Nc1ccc2c(c1)OCO2,5.42%
5,Cc1cc2nc(-c3ccc(F)cc3)c(Cc3ccsc3)n2c(C)c1Br,5.76%
6,C[C@@H]1CN([C@H](C)CO)C(=O)CCCn2cc(nn2)CO[C@H]1CN(C)C(=O)Nc1ccc(N2CCCCC2)cc1,9.11%
7,CC(=O)OCCN1CCCC12CCC(c1ccccc1)CC2 (stereo not drawn),2.02%
8,O=C(c1ccccc1)c1ccc(-c2ccccc2C(=O)NC2CCCCN(Cc3ccc(Cl)cc3)C2=O)cc1 (stereo not drawn),12.5%
9,COc1ccc(N2CCN(CCNS(=O)(=O)c3ccc(C(C)(C)C)cc3)CC2)cc1,-0.11%
10,CC(Oc1cccc(Cl)c1)C(=O)Nc1ccc(S(=O)(=O)Nc2ncccn2)cc1 (stereo not drawn),8.9%
11,Cc1cc(Br)cn2c(Cc3ccccc3C(F)(F)F)c(-c3ccc(C#N)cc3)nc12,7.42%
12,Cc1ccc(-n2c(SCC(=O)Nc3ccc(S(=O)(=O)Nc4nccs4)cc3)nnc2-c2ccncc2)cc1,67.7% (active)
13,CCCCCCCCN1C(=O)[C@@H](CC(=O)N2CCN(C(=O)OCC)CC2)C[C@@]2(C(=O)OC)C1=C[C@H](C1CCCC1)O[C@@H]2C,5.15%
14,COc1ccccc1CSc1ncc(-c2ccc([N+](=O)[O-])cc2)[nH]1,6.09%
15,CCOC(=O)C1Sc2[nH]c(=O)sc2C(c2ccc(Cl)cc2)C1C(=O)OCC (stereo not drawn),24.3%
16,COC(=O)Nc1ccc(S(=O)(=O)Nc2cc(OC)nc(OC)n2)cc1,1.9%
17,Cc1cc(C)cc(OCC(=O)Nc2cc(NC(=O)COc3cc(C)cc(C)c3)cc(C(=O)O)c2)c1,61.8% (active)
18,Cc1ccc2c(CN3CCN(S(=O)(=O)c4ccccc4C(F)(F)F)CC3)cc(=O)oc2c1,10%
19,CC(=O)C1(C(=O)Nc2nccs2)CC(c2ccccc2C(F)(F)F)=NO1 (stereo not drawn),2.46%
20,Cc1ccc(-c2nc3ccc(Br)cn3c2Cc2ccccc2C(F)(F)F)cc1,30.3%
21,Cc1ccc(Cn2cc(CN3[C@@H](CC(C)C)COc4ccc(Cl)cc4S3(=O)=O)nn2)cc1,2.98%

row,Structure (SMILES),inhibition
1,Cc1ccccc1OCC(=O)Nc1nnc(S(=O)(=O)N2CCCC2)s1,37.6% (active)
2,COC(=O)CSc1ncnc2c1cnn2-c1ccc(C)cc1C,-5.94%
3,CC(=O)N1c2ccc(S(=O)(=O)N3CCC(C(=O)NCc4ccc(F)cc4)CC3)cc2CC1C (stereo not drawn),1.14%
4,CN1C[C@]2(C=C3CCCCC3n3c(=O)n(-c4ccccc4)c(=O)n32)N=C1NC(=O)c1ccccc1 (stereo partly drawn),8.01%
5,COC(=O)c1sccc1NC(=O)CSc1ccccc1NS(=O)(=O)c1cc(Cl)ccc1Cl,59.2% (active)
6,Cc1noc(C)c1S(=O)(=O)NCCc1ccc(S(N)(=O)=O)cc1,2.53%
7,CC(c1ccc(N)cc1)c1cn(C)c2ccccc12 (stereo not drawn),7.15%
8,O=C(CCS(=O)(=O)c1ccccc1)Nc1ccc(Cl)c(Cl)c1,5.15%
9,O=C(Cc1ccccc1)Nc1ccc(C(=O)Nc2ccccc2C(=O)O)cc1,50.2% (active)
10,O=C1c2cccc3cccc(c23)C(=O)N1c1cccc(O)c1,4.62%
11,NC(=O)c1ncn([C@@H]2O[C@H](C(=O)O)[C@@H](O)[C@H]2O)n1,1.22%
12,C=CCn1c(N)cc(=O)nc1SCC(=O)Nc1cccc2ccccc12,3.99%
13,COc1ccccc1-c1nnc(NC(=O)c2ccc3ncsc3c2)o1,10.6%
14,COC(=O)Cc1cc(=O)n(-c2nc3ccccc3s2)[nH]1,60.6% (active)
15,CN1CCCc2nc(-c3ccccc3)ccc21,1.01%
16,Cc1ccccc1-n1c(SCC(=O)Nc2cccc3ccccc23)nc(O)cc1=O,42.6% (active)
17,Cc1ccc(NC(=O)Cc2cccc(F)c2)c(S(=O)(=O)N2CCOCC2)c1,-0.87%
18,Fc1cccc(Cc2c(-c3ccc(Cl)cc3)nc3ccc(Cl)cn23)c1,20.9%
19,O=C(C1CCN(S(=O)(=O)c2ccc(Br)s2)CC1)N1CCN(C2CCCCC2)CC1,-5.64%
20,O=C1Oc2ccccc2C(=O)/C1=C/c1ccccc1O,51% (active)
